# Reference: PubChem BioAssay (EPA / NIEHS)
# Results filed as inconclusive are left out. Active and inactive are the calls of the source. How the source made its calls, unless noted: active means hit-call score of the fitted dose curve at least 0.9, where 1 is the maximum; inconclusive means response in the unintended direction; inactive means score below 0.9.
# System: not listed separately
# Assay: TOX21_TRB_BLA_Antagonist_Followup_viability: Viability Assessment in the Tox21 Thyroid Hormone Receptor beta Antagonism Beta-lactamase (BLA) Follow-Up Assay (AID 2283961)
# Procedure, shortened: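 In the same wells as the reporter read, cell health was gauged by CellTiter-Glo ATP luminescence, with signal loss indicating reduced viability. Cells had been exposed to test compounds for 18 h.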
Compound,outcome,AC50
O=C(O)c1cccnc1Nc1cccc(C(F)(F)F)c1,inactive,–
C#C[C@]1(O)CC[C@H]2[C@@H]3CCC4=C(CCC(=O)C4)[C@H]3CC[C@@]21C,inactive,–
O=C1c2ccccc2-c2n[nH]c3cccc1c23,inactive,–
O=c1[nH]c(=O)n([C@H]2C[C@H](O)[C@@H](CO)O2)cc1C(F)(F)F,inactive,–
C/C=C1/C(=O)C[C@H]2[C@@H]3CCC4=CC(=O)CC[C@]4(C)[C@H]3CC[C@]12C,inactive,–
COc1cc(NCc2ccc3nc(N)nc(N)c3c2C)cc(OC)c1OC,–,1460 nM (active)
COC(=O)Nc1nc2ccc(S(=O)c3ccccc3)cc2[nH]1 (stereo unspecified),inactive,–
Cc1ccc(Nc2nccc(N(C)c3ccc4c(C)n(C)nc4c3)n2)cc1S(N)(=O)=O,–,19200 nM (active)

# Target: THRB (gene 7068) (UniProt P10828)
# Assay: TOX21_TRB_COA_Antagonist_Followup_ratio: Tox21 Thyroid Hormone Receptor beta Antagonism through Coactivator Recruitment Follow-Up Assay, Ratio (AID 2283967)
# Procedure, shortened: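 Test compound was incubated with 5.0 nM GST-TRβ LBD in 0.10% BSA. Then 200 nM fluorescein-SRC-2 peptide and 2 nM terbium anti-GST antibody were added. TR-FRET (520:495 nm) was measured and normalized to DMSO and T3 controls.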
# Sequence of THRB (gene 7068) (P10828 whole entry, looked up): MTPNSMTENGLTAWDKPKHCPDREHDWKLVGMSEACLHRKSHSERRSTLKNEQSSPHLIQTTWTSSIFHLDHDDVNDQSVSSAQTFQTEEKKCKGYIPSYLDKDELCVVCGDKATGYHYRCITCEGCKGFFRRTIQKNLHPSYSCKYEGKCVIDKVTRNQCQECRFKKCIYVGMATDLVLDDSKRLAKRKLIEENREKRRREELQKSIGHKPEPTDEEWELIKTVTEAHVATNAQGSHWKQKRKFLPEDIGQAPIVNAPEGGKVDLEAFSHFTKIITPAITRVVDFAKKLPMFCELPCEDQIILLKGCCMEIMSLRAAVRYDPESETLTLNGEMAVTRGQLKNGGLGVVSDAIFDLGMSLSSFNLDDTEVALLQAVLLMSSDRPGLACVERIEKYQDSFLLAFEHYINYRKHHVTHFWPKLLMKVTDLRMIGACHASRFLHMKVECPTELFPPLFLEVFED
Compound,outcome,AC50
CC(=O)O[C@@]12CO[C@@H]1C[C@H](O)[C@@]1(C)C(=O)[C@H](O)C3=C(C)[C@@H](OC(=O)[C@H](O)[C@@H](NC(=O)OC(C)(C)C)c4ccccc4)C[C@@](O)([C@@H](OC(=O)c4ccccc4)[C@H]21)C3(C)C,inactive,–
O=C(O)c1cccnc1Nc1cccc(C(F)(F)F)c1,inactive,–
C#C[C@]1(O)CC[C@H]2[C@@H]3CCC4=C(CCC(=O)C4)[C@H]3CC[C@@]21C,inactive,–
CCCCCCC[N+](CC)(CC)CCCCc1ccc(Cl)cc1,inactive,–
CC(=O)OCC(=O)[C@H]1CC[C@H]2[C@@H]3CCC4=CC(=O)CC[C@]4(C)[C@H]3CC[C@]12C,inactive,–
C/C=C1/C(=O)C[C@H]2[C@@H]3CCC4=CC(=O)CC[C@]4(C)[C@H]3CC[C@]12C,inactive,–
Cc1nc2ccc(CN(C)c3ccc(C(=O)N[C@@H](CCC(=O)O)C(=O)O)s3)cc2c(=O)[nH]1,inactive,–
COc1cc(NCc2ccc3nc(N)nc(N)c3c2C)cc(OC)c1OC,inactive,–
COC(=O)Nc1nc2ccc(S(=O)c3ccccc3)cc2[nH]1 (stereo unspecified),inactive,–
Cc1ccc(Nc2nccc(N(C)c3ccc4c(C)n(C)nc4c3)n2)cc1S(N)(=O)=O,–,19200 nM (active)

# Target: Retinoic acid receptor RXR-alpha (Homo sapiens) (UniProt P19793)
# Assay: TOX21_TR_RXR_BLA_Antagonist_Followup_ratio: Tox21 Thyroid Hormone Receptor beta Retinoid X Receptor alpha (RXRa) Antagonism Beta-lactamase (BLA) Follow-Up Assay, Ratio (AID 2283972)
# Procedure, shortened: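 Compounds were tested in triplicate at 11 concentrations on RXRa-bla HEK293T cells for 16 h. Substrate cleavage ratio, normalized to DMSO, gave the endpoint.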
# Sequence of Retinoic acid receptor RXR-alpha (Homo sapiens) (P19793 whole entry, looked up): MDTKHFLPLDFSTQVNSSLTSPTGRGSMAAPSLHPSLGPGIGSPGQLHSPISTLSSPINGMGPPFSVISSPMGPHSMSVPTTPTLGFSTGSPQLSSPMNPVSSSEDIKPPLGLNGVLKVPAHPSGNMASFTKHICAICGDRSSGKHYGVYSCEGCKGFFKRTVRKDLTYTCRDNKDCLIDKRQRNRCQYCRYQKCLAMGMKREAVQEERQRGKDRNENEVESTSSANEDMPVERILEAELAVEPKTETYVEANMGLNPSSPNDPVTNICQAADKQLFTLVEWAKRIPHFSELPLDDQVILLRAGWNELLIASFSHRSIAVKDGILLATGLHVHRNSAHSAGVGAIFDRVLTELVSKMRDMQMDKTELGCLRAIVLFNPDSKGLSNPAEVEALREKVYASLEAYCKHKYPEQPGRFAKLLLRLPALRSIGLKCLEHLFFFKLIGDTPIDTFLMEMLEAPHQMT
Compound,outcome,AC50
CC(=O)O[C@@]12CO[C@@H]1C[C@H](O)[C@@]1(C)C(=O)[C@H](O)C3=C(C)[C@@H](OC(=O)[C@H](O)[C@@H](NC(=O)OC(C)(C)C)c4ccccc4)C[C@@](O)([C@@H](OC(=O)c4ccccc4)[C@H]21)C3(C)C,inactive,–
O=C(O)c1cccnc1Nc1cccc(C(F)(F)F)c1,inactive,–
O=C1c2ccccc2-c2n[nH]c3cccc1c23,inactive,–
CCCCCCC[N+](CC)(CC)CCCCc1ccc(Cl)cc1,inactive,–
COc1cc(NCc2ccc3nc(N)nc(N)c3c2C)cc(OC)c1OC,–,1760 nM (active)
COC(=O)Nc1nc2ccc(S(=O)c3ccccc3)cc2[nH]1 (stereo unspecified),inactive,–

# System: not listed separately
# Assay: TOX21_TR_RXR_BLA_Antagonist_Followup_viability: Viability Assessment in the Tox21 Thyroid Hormone Receptor beta Retinoid X Receptor alpha (RXRa) Antagonism Beta-lactamase (BLA) Follow-Up Assay (AID 2283979)
# Procedure, shortened: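 Follow-up compounds (11 concentrations, triplicate) were incubated 16 h at 37C/5% CO2 with HEK293T RXRa-bla cells seeded at 2,500/well in charcoal-stripped-serum medium. ATP content by CellTiter-Glo luminescence gave viability; curves fitted in both directions against DMSO.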
Compound,outcome,AC50
CC(=O)O[C@@]12CO[C@@H]1C[C@H](O)[C@@]1(C)C(=O)[C@H](O)C3=C(C)[C@@H](OC(=O)[C@H](O)[C@@H](NC(=O)OC(C)(C)C)c4ccccc4)C[C@@](O)([C@@H](OC(=O)c4ccccc4)[C@H]21)C3(C)C,inactive,–
O=C(O)c1cccnc1Nc1cccc(C(F)(F)F)c1,inactive,–
C#C[C@]1(O)CC[C@H]2[C@@H]3CCC4=C(CCC(=O)C4)[C@H]3CC[C@@]21C,inactive,–
O=C1c2ccccc2-c2n[nH]c3cccc1c23,inactive,–
CCCCCCC[N+](CC)(CC)CCCCc1ccc(Cl)cc1,inactive,–
O=c1[nH]c(=O)n([C@H]2C[C@H](O)[C@@H](CO)O2)cc1C(F)(F)F,inactive,–
CC(=O)OCC(=O)[C@H]1CC[C@H]2[C@@H]3CCC4=CC(=O)CC[C@]4(C)[C@H]3CC[C@]12C,inactive,–
C/C=C1/C(=O)C[C@H]2[C@@H]3CCC4=CC(=O)CC[C@]4(C)[C@H]3CC[C@]12C,inactive,–
Cc1nc2ccc(CN(C)c3ccc(C(=O)N[C@@H](CCC(=O)O)C(=O)O)s3)cc2c(=O)[nH]1,inactive,–
COc1cc(NCc2ccc3nc(N)nc(N)c3c2C)cc(OC)c1OC,–,1770 nM (active)
COC(=O)Nc1nc2ccc(S(=O)c3ccccc3)cc2[nH]1 (stereo unspecified),inactive,–
Cc1ccc(Nc2nccc(N(C)c3ccc4c(C)n(C)nc4c3)n2)cc1S(N)(=O)=O,inactive,–

# System: not listed separately
# Assay: CCTE_Harrill_HTTr_Viability_MCF7: CCTE's 6-hour Cell Viability Assessment for the High-Throughput Transcriptomics (HTTr) Platform, in MCF-7 cells cultured in DMEM + 10% fetal bovine serum, Harrill Lab (AID 2284010; active means hit-call score of the fitted dose curve at least 0.9, where 1 is the maximum; inactive means score below 0.9)
# Procedure, shortened: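 MCF-7 cells in DMEM + 10% FBS, 384-well, exposed 6 h to an eight-point dilution series. Membrane integrity scored by high-content imaging of propidium iodide exclusion; bidirectional fit versus DMSO.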
row,Compound,outcome
1,CCCCC(C)=O,inactive
2,O=C1NC(=O)c2ccc3c4ccc5c6c(ccc(c7ccc1c2c73)c64)C(=O)NC5=O,inactive
3,O=C1CC2(CCCC2)CC(=O)N1CCCCN1CCN(c2ncccn2)CC1,inactive
4,O=CO,inactive
5,COC(=O)Nc1nc2ccc(S(=O)c3ccccc3)cc2[nH]1 (stereo unspecified),inactive
